An excerpt weighted towards active compounds, which were near 19% of everything screened.
Shiga toxin inh = A qHTS for Small Molecule Inhibitors of Shiga Toxin; Vero cells, Shiga toxin protein synthesis inhibition reporter; inhibition, % at 38.7 µM; 290,000 tested, 9.2% active; AID 2315, 2010; in the data active means inhibition mostly above about 28%, no sharp cut-off; inactive means mostly below about 43%; further: 0% is about no effect
Pf growth 48h = Primary qHTS for delayed death inhibitors of the malarial parasite plastid, 48 hour incubation. P. falciparum luciferase growth in erythrocytes, 48 h. 310,000 tested, 5.9% active. Potency, µM (highest dose often 28.7 µM), inactives show top-dose activity change, negative = inhibition, most hits filed as inhibitors; further: potency means the concentration at half of the fitted maximal effect; on the % scale 0 is the no-effect control and ±100 the full control effect
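Cell-based growth assay: transgenic P. falciparum expressing firefly luciferase, cultured in red cells within RPMI 1640 containing 0.5% w/v Albumax, 24 mM bicarbonate and gentamycin. A drop in luciferase activity indicates inhibition.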
MARV entry inh = qHTS for inhibitors of binding or entry into cells for Marburg Virus; Marburg virus pseudotyped entry inhibition, cell reporter; Potency, µM (highest dose often 37.8 µM), for the others: at the top dose activity change, negative = inhibition, actives largely listed as inhibitors; 300,000 tested, 1.8% active; calls by dose curve; tested in HEK293 cells; further: potency means the concentration at half of the fitted maximal effect; on the % scale 0 is the no-effect control and ±100 the full control effect
CHX counter = Cycloheximide Counterscreen for Small Molecule Inhibitors of Shiga Toxin; cell reporter, cycloheximide protein synthesis inhibition counterscreen; AID 2314, 2010; max response, %; 300,000 tested, 12% active; in the data active means max response mostly above about 13%, no sharp cut-off; inactive means mostly below about 14%; further: read at 38.3 µM for the half of the compounds with a filed dose; 0% is about no effect
Pf growth 96h = Primary qHTS for delayed death inhibitors of the malarial parasite plastid, 96 hour incubation; P. falciparum luciferase reporter growth, 96 h; Potency, µM (series often up to 28.7 µM), for inactives: at the top dose activity change, negative = inhibition, actives largely listed as inhibitors; 320,000 tested, 6.9% active; AID 504834, 2011; further: potency means the concentration at half of the fitted maximal effect; on the % scale 0 is the no-effect control and ±100 the full control effect
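P. falciparum expressing integrated firefly luciferase grown in erythrocytes (2% hematocrit, 0.05% parasitemia final) with compounds for 96 hours at 37 C, 5% CO2. Growth inhibition read as loss of luminescence after adding luciferase detection reagent.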
LASV entry inh = qHTS for Inhibitors of binding or entry into cells for Lassa Virus | Lassa virus pseudotype entry inhibition, cell reporter | Potency, µM (top dose mostly 37.9 µM), without a hit: at the top dose activity change, negative = inhibition, usual class: inhibitors | 300,000 tested, 1.2% active; calls by dose curve; tested in HEK293 cells; further: potency means the concentration at half of the fitted maximal effect; on the % scale 0 is the no-effect control and ±100 the full control effect; nearly all actives have a fitted effect of over 50% in size
Numbers without * were called inactive; ? = inconclusive; · = no result given; [ ] = remark or other dose. Unless noted, the call rests on the fitted dose curve; in most records, active means well fitted inhibition curve with a large enough effect; inconclusive means small, poorly fitted or top-dose-only effect, or another doubt; inactive means no such curve, though single readings can be large or run the other way.

SMILES | Shiga toxin inh | Pf growth 48h | MARV entry inh | CHX counter | Pf growth 96h | LASV entry inh
CCN(c1cc(C)cc(C)c1)S(=O)(=O)c1nnc(NC(=O)C(C)(C)C)s1 | -4 | ? | · | -2 | 27% | ·
Cc1ccc(OC(=S)Nc2ccc(F)cc2)cc1 | -7 | 28% | 18% | -1 | 21% | 1%
CSCCOC(=O)C1=C(C)NC(=O)NC1c1ccc2c(c1)OCO2 (configuration not stated) | -4 | 2% | · | -2 | 42% | ·
O=[N+]([O-])c1c(C(Cl)Cl)nn(-c2ccccc2)c1N1CCOCC1 | -12 | ? | 11%[46.1 µM] | -1 | -2% | ?
COC(=O)c1cc(S(=O)(=O)N(C)C2CCCCC2)cn1C | -9 | -4% | · | 1 | ? | ·
CCN1C(=O)[C@H]2[C@@H](c3ccc(C)cc3)N3C(=O)N(c4cccc(Cl)c4)C(=O)[C@@]3(C)[C@H]2C1=O | · | ? | · | · | -16% | ·
O=C1c2cccc3c(N4CCCCC4)ccc(c23)C(=O)N1CCO | 76 | 13% | ? | 42* | ? | ?
CCC1Oc2ccc(C)cc2N(CC(=O)N(Cc2cccnc2)Cc2cccc(F)c2)C1=O (configuration not stated) | -8 | 12µM* | ? | -3 | 98% | ?
CC(=O)N1CCN(c2ccccc2NC(=O)COc2ccc(Br)cc2)CC1 | -3 | ? | -2% | -1 | 4.7µM* | 0%
O=C(O)/C=C/C(=O)NNC(=O)c1ccccc1Br | 22 | 49% | 3% | 11 | 52% | -11%
CCOC(=O)c1cc(C(=O)Nc2ccc(C)c(F)c2)nn1C | 62* | 110% | 8% | 44* | 248% | -12%
Cc1cccc(C=CC(=O)c2ccccc2)c1 | · | · | -13% | · | · | 12%
Cc1ccc(SCC(=O)Nc2ccc(N3CCOCC3)cc2)c(C)c1 | 10 | -5% | · | -1 | ? | ·
Cc1ccc(-n2ncc3c2CC(C)(C)CC3NC(=O)CCc2cccnc2)cc1 (configuration not stated) | -7 | -11% | -29% | 17 | 12µM* | -27%
CCOC(=O)[C@@H]1[C@H]2COc3ccccc3[C@H]2N2C(=O)N(c3ccc(C(F)(F)F)cc3)C(=O)[C@]12C | -4 | 10µM* | · | -3 | 5.2µM* | ·
CCC(=O)Nc1cccc(-c2cn3cccc(C)c3n2)c1 | 54* | 101% | · | 39* | 244% | ·
O=C(OCc1nnc(-c2ccccc2)o1)c1cc(Cl)ccc1[N+](=O)[O-] | 57 | 0% | · | 31* | 38% | ·
COC(=O)c1cc(C)nc(Sc2ccccc2NC(C)=O)n1 | -13 | -10% | · | 1 | ? | ·
O=C(O)c1cc(O)ccc1-c1ccc(O)cc1 | -8 | 1% | 19% | -2 | -18% | -1%
Cc1ccc(S(=O)(=O)NC(=O)c2cc(C)n(-c3cc(S(=O)(=O)N4CCOCC4)ccc3N3CCCC3)c2C)cc1 | -21 | · | -2% | -2 | 4.7µM* | 0%
C=CCn1c(=NC(=O)c2ccccc2[N+](=O)[O-])sc2cc(S(C)(=O)=O)ccc21 | 10 | ? | ? | -1 | 9.3µM* | -4%
COc1ccc(NC(=O)/C(=C\c2cccnc2)NC(=O)c2cccs2)cc1 | -10 | -8% | 13% | -1 | 25% | -5%
O=C(Nc1nc(-c2ccccc2)cs1)c1ccc(=O)[nH]c1 | 67* | 28% | 16% | 24* | 61% | -1%
CC(C)(C)c1ccc(C(=O)NCCOc2ccccc2F)cc1 | 34* | 39% | ? | 24 | ? | ?
O=C(Nc1ccc(Cl)cc1)C(c1ccccc1)N(CCO)CCO (configuration not stated) | 13 | 4% | 16% | 3 | 37% | 3%
SMILES | Shiga toxin inh | Pf growth 48h | MARV entry inh | CHX counter | Pf growth 96h | LASV entry inh
CC1CN(C(=O)C2CCCCC2)C(C)CN1C(=O)C1CCCCC1 (configuration not stated) | -5 | 5% | 8% | -3 | 10%[5.75 µM] | -20%
COC(=O)C(Cc1ccccc1)NC(=O)CNC(=O)c1ccc(Br)o1 (configuration not stated) | · | -25% | -11% | · | ? | -3%
CCc1ccc(-n2c(C)cc(/C=N/NC(=O)c3ccncc3)c2C)cc1 | 10 | ? | · | 7 | 164% | ·
CCOC(=O)c1cnc2nc(N3CCOCC3)nn2c1N | 12 | -2% | 5%[46.1 µM] | 14 | 27% | 1%
Cn1c(COc2ccccc2)nnc1SCC(=O)c1cccc([N+](=O)[O-])c1 | -8 | ? | -17% | -2 | ? | 10%
O=C(c1ccco1)N(CCC(c1ccccc1)c1ccco1)Cc1ccccc1 (configuration not stated) | 19 | ? | ? | 1 | 13µM* | ?
COc1ccc(-c2csc(NC(=S)NC(=O)/C=C/c3ccco3)n2)cc1Br | -4 | 10µM* | -14%[46.1 µM] | -1 | ? | ?
O=c1c2ccccc2c(C=NC2CCN(Cc3ccccc3)CC2)c(O)n1Cc1ccc2c(c1)OCO2 | -10 | 4.7µM* | · | 3 | ? | ·
Cc1ccc(NC(=O)CCCCCN2C(=O)[C@@H]3Cc4ccccc4CN3C2=O)cc1 | 19 | -11% | · | 5 | ? | ·
CCN(CC)c1ccc(NC(=O)c2ccc(Br)o2)cc1 | 41 | -13% | -3% | 43* | 10µM* | -3%
C#CCOCCOCCOCCNc1nc(N2CCN(C(=O)Cn3cc(CCCCN)nn3)CC2)nc(N2CCN(C(=O)[C@H](C)n3cc(CCCN=C(N)N)nn3)CC2)n1 | -12 | -8% | 14% | -4 | 0.12µM* | 3%
COc1ccc(C(=O)/C(C#N)=N/Nc2cccc([N+](=O)[O-])c2)cc1 | 26 | -18% | 15µM* | -2 | -10% | 10µM*
COC(=O)C1=C(NC(=O)c2cccs2)CCS1 | -6 | ? | -1% | -6 | 9.3µM* | ·
CCOCCCN(C(=O)c1snc(C(N)=O)c1N)C(C(=O)NC1CCCC1)c1ccc(OC)cc1 (configuration not stated) | -3 | 8.3µM* | ? | 1 | 5% | 0%[46.1 µM]
CCOC(=O)[C@H]1[C@H]2COc3ccccc3[C@@H]2N2C(=O)c3cc(F)ccc3NC(=O)[C@@]12C | · | ? | · | · | 47% | ·
COC(=O)c1sc(NC(=S)NC(=O)c2cccc(C)c2)nc1C | 21 | 38% | 4% | 7 | 73% | 15%
COc1ccc2[nH]cc(CCNC(=O)Nc3ccccc3C)c2c1 | · | 17% | 0%[46.1 µM] | -3 | -29% | 21%[46.1 µM]
COC(=O)Cc1ccc(NC(=O)c2ccc(C)c(C)c2)cc1 | 51* | · | -18% | 45* | ? | -7%
c1ccc2c(CSc3nnc(-c4ccncc4)o3)cccc2c1 | -7 | ? | 5% | 1 | ? | ?
COC(=O)[C@H](CC(C)C)NC(=O)NC1CCCc2ccccc21 (some centres not stated) | -7 | -13% | -17% | 1 | ? | -17%
COC(C[C@H]1O[C@H]1[C@@H](O)COCc1ccccc1)OC | -8 | 45% | · | -4 | 0% | ·
CSCCOC(=O)C1=C(C)Nc2ccc(C)cc2S1 | 7 | · | 8% | 14* | ? | -7%
C#CCOCCOCCOCCNc1nc(N2CCN(C(=O)[C@H]([C@@H](C)O)n3cc(CCCCN)nn3)CC2)nc(N2CCN(C(=O)[C@H](C)n3cc(CCCN=C(N)N)nn3)CC2)n1 | -7 | 3% | -16% | 7 | ? | -5%
COc1ccc(Cn2c(-c3ccco3)nc3oc4ccccc4c(=O)c3c2=O)cc1 | -2 | 18% | 13%[46.1 µM] | 0 | 27% | 0%
